Laboratory results taken from PubChem BioAssay (EPA / NIEHS).
“And” between values parts separate entries of the source, which are not always exact repeats. Identical values can stand only once. Inconclusive results are not listed. The source made the active and inactive calls. Rule for the calls, unless noted: active = hit-call score of the fitted dose curve at least 0.9, where 1 is the maximum; inconclusive = response in the unintended direction; inactive = score below 0.9.

Experiments:
[1] = biological target: Cellular tumor antigen p53 (Homo sapiens) (UniProt P04637); experiment: TOX21_p53_BLA_p2_ratio: Tox21 HCT-116 p53 Agonism Beta-lactamase Assay, Ratio, Phase 2 (AID 2283592)
Cellular tumor antigen p53 (Homo sapiens), sequence (P04637 whole entry, looked up): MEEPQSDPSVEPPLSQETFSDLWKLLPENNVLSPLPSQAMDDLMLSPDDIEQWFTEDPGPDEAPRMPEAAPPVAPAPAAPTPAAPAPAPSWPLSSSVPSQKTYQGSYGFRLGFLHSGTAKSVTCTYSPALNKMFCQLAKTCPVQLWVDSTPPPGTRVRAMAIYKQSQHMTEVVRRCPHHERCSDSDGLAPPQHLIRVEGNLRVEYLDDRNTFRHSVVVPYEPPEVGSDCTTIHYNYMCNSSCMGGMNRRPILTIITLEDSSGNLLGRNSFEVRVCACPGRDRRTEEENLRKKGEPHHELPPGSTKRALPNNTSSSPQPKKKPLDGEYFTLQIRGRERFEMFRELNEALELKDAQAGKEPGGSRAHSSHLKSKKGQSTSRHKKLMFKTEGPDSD
Outline: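 HCT116 cells carrying a p53-responsive beta-lactamase reporter were plated, incubated 5 h at 37C, then dosed with compounds in DMSO (217-fold dilution) for 16 h. CCF4-AM substrate was added for 2 h at room temperature; the 460/530 nm emission ratio gave gain-of-signal activity relative to DMSO.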

[2] = TOX21_p53_BLA_p3_viability: Viability Assessment in the Tox21 HCT-116 p53 Agonism Beta-lactamase Assay, Phase 3 (AID 2283593);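 note: cells exposed to compound for 16 h before reading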
Outline: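 Cellular ATP was quantified by CellTiter-Glo luminescence, read after 30 min at room temperature. Beforehand, HCT116 cells (4000/well) received compound 5 h post-seeding, 217-fold diluted from DMSO, then incubated 16 h at 37C.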

[3] = biological target: Cellular tumor antigen p53 (Homo sapiens) (UniProt P04637); experiment: TOX21_p53_BLA_p3_ratio: Tox21 HCT-116 p53 Agonism Beta-lactamase Assay, Ratio, Phase 3 (AID 2283596)
Outline: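 HCT116 p53-bla cells (4000/well) given compound in DMSO (217-fold dilution) after 5 h, incubated 16 h at 37C. CCF4-AM substrate 2 h at room temperature; 460/530 nm emission ratio, gain fitted against DMSO.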

[4] = TOX21_p53_BLA_p4_viability: Viability Assessment in the Tox21 HCT-116 p53 Agonism Beta-lactamase Assay, Phase 4 (AID 2283597);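 note: hits lower the luminescence signal meaning cytotoxicity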
Outline: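 HCT116 p53-bla cells (4000/well) rested 5 h at 37C, then received compounds in DMSO (217-fold dilution) for 16 h at 37C, 5% CO2. CellTiter-Glo was added after the CCF4-AM read, and luminescence was read after 30 min at room temperature.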

[5] = biological target: Cellular tumor antigen p53 (Homo sapiens) (UniProt P04637); experiment: TOX21_p53_BLA_p4_ratio: Tox21 HCT-116 p53 Agonism Beta-lactamase Assay, Ratio, Phase 4 (AID 2283601)
Outline: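 Signal is the blue/green (460nm/530nm) ratio of cleaved versus uncleaved CCF4-AM substrate, read after 2 h substrate loading. Cells were HCT116 carrying the p53-responsive beta-lactamase reporter, dosed 16 h at 37C, 5% CO2; CellTiter-Glo measured in parallel.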

[6] = test system: Thyroperoxidase (TPO), gene 54314; experiment: CCTE_Simmons_AUR_rTPO: CCTE's Amplex UltraRed Assay for Thyroperoxidase (TPO) Inhibition, Simmons Lab (AID 2283662)
Outline: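 Endpoint is decreased Amplex UltraRed fluorescence after a 30-min, 37C reaction of rat thyroid microsomes with 300 uM H2O2. Eight test concentrations (5 nM–87.5 uM final) in 0.5% DMSO, three biological replicates each.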

[7] = CCTE_Simmons_CellTiterGLO_HEK293T: Viability Assessment in CCTE's Assays for Thyroperoxidase (TPO) Inhibition, Simmons Lab (AID 2283665);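 note: cells exposed to compound for 24 h before readout; actives reduce ATP signal below DMSO vehicle meaning cytotoxicity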
Outline: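 HEK293T cells in DMEM with 1% FBS were dosed with 8 concentrations (5 nM–87.5 uM final, 0.5% DMSO) for 24 hr at 37C; ATP content was read by CellTiter-Glo luminescence, loss-of-signal versus DMSO, three biological replicates.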

[8] = CEETOX_H295R_MTT_cell_viability: Viability Assessment in the CeeTox HT-H295R MTT Assay (AID 2283718; active = hit-call score of the fitted dose curve at least 0.9, where 1 is the maximum; inactive = score below 0.9)
Outline: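 MTT reduction (0.5 mg/ml, 4 h at 37 C; absorbance at 570 and 650 nm) gave viability as background-corrected percent change versus controls. H295R cells had 48 h forskolin (10 uM) prestimulation, then 48 h chemical exposure at 0.1% DMSO.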

[9] = biological target: Luciferin 4-monooxygenase (Photinus pyralis) (UniProt P08659); experiment: CCTE_Simmons_QuantiLum_inhib_2: CCTE's Firefly Luciferase Inhibition Assay, Simmons Lab (AID 2283767)
Luciferin 4-monooxygenase (Photinus pyralis), sequence (P08659 whole entry, looked up): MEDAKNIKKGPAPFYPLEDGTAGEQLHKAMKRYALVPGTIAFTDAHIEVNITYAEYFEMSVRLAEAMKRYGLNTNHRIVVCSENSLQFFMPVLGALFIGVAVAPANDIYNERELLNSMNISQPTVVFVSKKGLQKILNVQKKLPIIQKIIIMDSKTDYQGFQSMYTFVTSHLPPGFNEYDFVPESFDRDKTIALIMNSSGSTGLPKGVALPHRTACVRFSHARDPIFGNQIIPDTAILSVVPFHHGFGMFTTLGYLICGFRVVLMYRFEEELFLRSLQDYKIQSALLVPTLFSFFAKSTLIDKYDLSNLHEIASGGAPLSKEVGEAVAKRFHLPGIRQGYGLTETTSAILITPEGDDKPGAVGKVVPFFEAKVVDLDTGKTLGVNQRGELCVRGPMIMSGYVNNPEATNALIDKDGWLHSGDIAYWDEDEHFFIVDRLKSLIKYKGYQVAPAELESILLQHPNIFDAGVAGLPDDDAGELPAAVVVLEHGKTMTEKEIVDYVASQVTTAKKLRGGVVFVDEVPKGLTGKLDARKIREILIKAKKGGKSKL
Outline: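 Recombinant firefly luciferase (5 ng/well, 200 mM potassium phosphate with 1 mg/ml BSA) was exposed to 8 concentrations from 5 nM to 87.5 uM (final, 0.5% DMSO) for 30 min at 37C in the dark. Loss of luminescence versus DMSO was read after injecting D-luciferin/ATP-analogue reagent.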

[10] = ACEA_AR_agonist_AUC_viability: ACEA Biosciences xCELLigence Real-Time Cell Analysis on Androgen Receptor Agonism for Viability (AID 2283775)
Outline: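 Read-out is area under the impedance curve at 80 h post-dose in 22Rv1 cells, with DMSO as baseline and signal loss taken as reduced viability. Compounds ran in duplicate from 100 uM final.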

[11] = ACEA_AR_antagonist_AUC_viability: ACEA Biosciences xCELLigence Real-Time Cell Analysis on Androgen Receptor Antagonism for Viability (AID 2283776);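 note: 22Rv1 human prostate cancer cells growing on impedance electrode plates; area under impedance growth curve at 80 h after dosing as viability; hits lower the growth signal relative to DMSO meaning cytotoxicity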
Outline: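 Viability endpoint from label-free cell-index monitoring: 22Rv1 cultures treated with an eight-point 1:4 dilution series starting at 100 uM final, AUC at 80 h fitted against DMSO.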

[12] = biological target: Cellular tumor antigen p53 (Homo sapiens) (UniProt P04637); experiment: TOX21_p53_BLA_p5_ratio: Tox21 HCT-116 p53 Agonism Beta-lactamase Assay, Ratio, Phase 5 (AID 2283599)
Outline: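 Beta-lactamase reporter ratio (blue 460 nm over green 530 nm, 405 nm excitation) after 2 h CCF4-AM loading, in HCT-116 cells exposed 16 h at 37 C to compounds pinned at 217-fold dilution. Increases relative to DMSO baseline scored.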

[13] = TOX21_p53_BLA_p5_viability: Viability Assessment in the Tox21 HCT-116 p53 Agonism Beta-lactamase Assay, Phase 5 (AID 2283600)
Outline: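 Cells were plated at 4000/well, rested 5 h at 37C, then given compounds in DMSO (217-fold dilution) for 16 h at 37C, 5% CO2. Following the CCF4-AM beta-lactamase read, CellTiter-Glo was added and luminescence was read after 30 min at room temperature.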

[14] = CCTE_Padilla_ZF_144hpf_TERATOSCORE: (Legacy) CCTE's 144 Hour Post-fertilization zebrafish Assay Teratoscore, Padilla Lab (AID 2283679; active = hit-call score of the fitted dose curve at least 0.9, where 1 is the maximum; inactive = score below 0.9;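 note: zebrafish embryos with chorions exposed by immersion from 6-8 hpf to 5 dpf with daily renewal; teratogenicity score from eye scoring of death hatching and malformations at 144 hpf; higher score means more developmental defects relative to DMSO baseline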)
Outline: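 Larvae scored by eye at 144 hpf for death, hatching and malformations after a day in clean Hanks'. Before that, daily-renewed exposure at 80 uM (0.4% DMSO, 26C) from roughly 6-8 hpf through 5 dpf, 4 embryos per chemical.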

Measured: AC50

CCCCCCCCCCCCCOP(=O)(O)O
active: [2] 72.2 µM | [3] 86.8 µM | [7] 79.1 µM
inactive: [1] | [4] | [5] | [6] | [8] | [9] | [10] | [11]

CC(=O)[C@@]1(O)CC[C@H]2[C@@H]3C[C@H](C)C4=CC(=O)C=C[C@]4(C)[C@@]3(F)[C@@H](O)C[C@@]21C
inactive: [1] | [2] | [3] | [4] | [12] | [5]

CC=C1CC2C=CC1C2 (configuration not stated)
inactive: [1] | [2] | [3] | [4] | [12] | [13] | [5] | [10] | [11]

CC(=O)Oc1ccc(C)cc1
inactive: [1] | [2] | [3] | [12] | [13] | [5]

COCc1c(C(C)C)nc(C(C)C)c(/C=C/[C@@H](O)C[C@@H](O)CC(=O)O)c1-c1ccc(F)cc1
active: [14] 78.1 nM and 159 nM
inactive: [1] | [2] | [3] | [4] | [12] | [5] | [8]

CCCCCCCC/C=C\CCCCCCCC(=O)O
inactive: [1] | [2] | [3] | [4] | [12] | [13] | [5] | [10] | [11]

Cc1ccc2c(c1)C(=O)c1ccccc1C2=O
inactive: [1] | [2] | [3] | [12] | [13]

C[Si](C)(CCCN)O[Si](C)(C)CCCN
inactive: [1] | [2] | [3] | [4] | [12] | [5]

CCC(C)OC(=O)c1ccc(O)cc1 (configuration not stated)
inactive: [1] | [2] | [3] | [12] | [13] | [5]

CCC(CO)CO
inactive: [1] | [2] | [3] | [4] | [12] | [5]

O=c1[nH]nc(-c2ccc([N+](=O)[O-])o2)o1
inactive: [1] | [2] | [3] | [4] | [12] | [5]

Nc1cccc(C(F)(F)F)c1
inactive: [1] | [2] | [3] | [4] | [5]

NCCCN1CCN(CCCN)CC1
inactive: [1] | [2] | [3] | [4] | [12] | [5]

Cn1c([N+](=O)[O-])cnc1COC(N)=O
inactive: [1] | [2] | [3] | [4] | [12] | [13] | [5] | [11]
